From ChEMBL document CHEMBL1961873, “Compounds: GSK PKIS; Assays: Nanosyn kinase panel” (2012) come the findings set out here.

Where “and” joins values, the source holds several entries; their conditions need not be identical. Identical values can stand only once.

In experiment [1] the target is Tyrosine-protein kinase receptor UFO (Homo sapiens) (UniProt P30530). Particulars: at 1 µM.
Experiment [2] deals with Tyrosine-protein kinase Blk (Homo sapiens) (UniProt P51451). The following applies: at 0.1 µM.
For experiment [3] the target is unchanged. The following applies: at 1 µM.
For experiment [4], the target named is T1, Cytoplasmic tyrosine-protein kinase BMX (Homo sapiens) (UniProt P51813).
T1 sequence (whole entry): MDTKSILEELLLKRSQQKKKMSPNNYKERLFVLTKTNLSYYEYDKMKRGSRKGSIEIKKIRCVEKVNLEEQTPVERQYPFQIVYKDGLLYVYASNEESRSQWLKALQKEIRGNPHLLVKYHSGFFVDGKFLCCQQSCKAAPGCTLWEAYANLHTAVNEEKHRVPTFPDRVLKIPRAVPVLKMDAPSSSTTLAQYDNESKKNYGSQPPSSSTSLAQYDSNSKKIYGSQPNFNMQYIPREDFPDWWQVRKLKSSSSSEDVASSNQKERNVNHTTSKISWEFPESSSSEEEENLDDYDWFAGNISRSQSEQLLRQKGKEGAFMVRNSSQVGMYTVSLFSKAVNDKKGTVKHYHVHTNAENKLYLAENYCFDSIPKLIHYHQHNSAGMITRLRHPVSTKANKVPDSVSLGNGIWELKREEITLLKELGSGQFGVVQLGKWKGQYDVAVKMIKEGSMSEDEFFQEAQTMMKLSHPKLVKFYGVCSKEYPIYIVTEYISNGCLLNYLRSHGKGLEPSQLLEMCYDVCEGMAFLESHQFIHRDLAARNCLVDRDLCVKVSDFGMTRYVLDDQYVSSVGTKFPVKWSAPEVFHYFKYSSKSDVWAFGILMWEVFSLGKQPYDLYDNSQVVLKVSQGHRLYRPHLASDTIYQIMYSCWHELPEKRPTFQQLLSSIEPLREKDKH
Particulars: at 0.1 µM.

Experiment [5] has as its target T1, Cytoplasmic tyrosine-protein kinase BMX (Homo sapiens). Particulars: at 1 µM.
The target in experiment [6] is Protein-tyrosine kinase 6 (Homo sapiens) (UniProt Q13882). Particulars: at 0.1 µM.
For experiment [7] the target is unchanged. The following applies: at 1 µM.
The target in experiment [8] is Tyrosine-protein kinase BTK (Homo sapiens) (UniProt Q06187). Particulars: at 0.1 µM.
For experiment [9] the target is unchanged. Particulars: at 1 µM.
Experiment [10] deals with Tyrosine-protein kinase CSK (Homo sapiens) (UniProt P41240). The following applies: at 0.1 µM.
Sequence of Tyrosine-protein kinase CSK (Homo sapiens) (P41240 2-450 limits assumed): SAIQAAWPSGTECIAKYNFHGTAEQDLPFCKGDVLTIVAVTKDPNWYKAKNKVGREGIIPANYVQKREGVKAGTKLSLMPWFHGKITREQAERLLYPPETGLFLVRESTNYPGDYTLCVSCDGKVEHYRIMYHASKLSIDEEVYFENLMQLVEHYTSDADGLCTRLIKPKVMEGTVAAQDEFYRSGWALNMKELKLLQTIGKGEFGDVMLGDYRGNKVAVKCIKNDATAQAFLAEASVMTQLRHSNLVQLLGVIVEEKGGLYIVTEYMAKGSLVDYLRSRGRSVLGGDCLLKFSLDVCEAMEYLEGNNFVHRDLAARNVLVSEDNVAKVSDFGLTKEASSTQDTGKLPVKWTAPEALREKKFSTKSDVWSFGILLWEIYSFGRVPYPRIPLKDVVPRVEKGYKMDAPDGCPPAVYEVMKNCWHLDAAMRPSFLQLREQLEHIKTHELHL

Sequence of Tyrosine-protein kinase receptor UFO (Homo sapiens) (P30530 whole entry): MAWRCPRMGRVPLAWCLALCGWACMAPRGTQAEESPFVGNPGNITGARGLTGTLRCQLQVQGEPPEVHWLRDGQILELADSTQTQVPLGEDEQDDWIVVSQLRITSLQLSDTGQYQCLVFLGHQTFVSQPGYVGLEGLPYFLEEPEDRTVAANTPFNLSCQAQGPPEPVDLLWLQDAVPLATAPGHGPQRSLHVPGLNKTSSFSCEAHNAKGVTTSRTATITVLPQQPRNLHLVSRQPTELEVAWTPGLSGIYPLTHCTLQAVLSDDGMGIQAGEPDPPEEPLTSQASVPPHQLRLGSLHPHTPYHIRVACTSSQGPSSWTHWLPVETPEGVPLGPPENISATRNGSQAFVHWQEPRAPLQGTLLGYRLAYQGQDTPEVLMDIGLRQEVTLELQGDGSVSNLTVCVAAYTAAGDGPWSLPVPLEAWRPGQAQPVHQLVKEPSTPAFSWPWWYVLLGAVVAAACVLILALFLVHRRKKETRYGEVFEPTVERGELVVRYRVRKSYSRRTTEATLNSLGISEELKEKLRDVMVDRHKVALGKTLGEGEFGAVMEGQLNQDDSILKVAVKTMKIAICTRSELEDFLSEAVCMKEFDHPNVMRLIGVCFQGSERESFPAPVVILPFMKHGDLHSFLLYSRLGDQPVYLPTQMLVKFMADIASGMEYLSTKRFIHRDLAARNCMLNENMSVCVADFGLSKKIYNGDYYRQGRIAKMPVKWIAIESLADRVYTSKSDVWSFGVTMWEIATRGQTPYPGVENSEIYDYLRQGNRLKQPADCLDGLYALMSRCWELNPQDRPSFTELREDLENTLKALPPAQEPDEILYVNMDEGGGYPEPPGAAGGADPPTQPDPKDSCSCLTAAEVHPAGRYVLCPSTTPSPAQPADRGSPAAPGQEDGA
Sequence of Tyrosine-protein kinase BTK (Homo sapiens) (Q06187 whole entry): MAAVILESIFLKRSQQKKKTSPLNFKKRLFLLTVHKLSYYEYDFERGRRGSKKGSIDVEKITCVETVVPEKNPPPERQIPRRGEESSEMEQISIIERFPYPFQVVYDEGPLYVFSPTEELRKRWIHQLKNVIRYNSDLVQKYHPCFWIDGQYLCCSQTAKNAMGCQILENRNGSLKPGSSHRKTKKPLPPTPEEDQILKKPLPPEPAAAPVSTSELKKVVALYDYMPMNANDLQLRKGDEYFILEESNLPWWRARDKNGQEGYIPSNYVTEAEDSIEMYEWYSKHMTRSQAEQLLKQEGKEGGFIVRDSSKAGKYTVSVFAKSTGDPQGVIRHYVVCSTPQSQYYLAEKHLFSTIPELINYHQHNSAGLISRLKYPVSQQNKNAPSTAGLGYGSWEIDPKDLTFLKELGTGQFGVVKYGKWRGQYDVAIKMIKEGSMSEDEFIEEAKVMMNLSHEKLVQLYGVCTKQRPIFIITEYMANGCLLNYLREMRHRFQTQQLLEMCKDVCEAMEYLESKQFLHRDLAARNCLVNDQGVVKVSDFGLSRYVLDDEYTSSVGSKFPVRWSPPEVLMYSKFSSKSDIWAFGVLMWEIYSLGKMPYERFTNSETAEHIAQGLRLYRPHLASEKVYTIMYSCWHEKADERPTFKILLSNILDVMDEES
Sequence of Tyrosine-protein kinase Blk (Homo sapiens) (P51451 2-505 limits assumed): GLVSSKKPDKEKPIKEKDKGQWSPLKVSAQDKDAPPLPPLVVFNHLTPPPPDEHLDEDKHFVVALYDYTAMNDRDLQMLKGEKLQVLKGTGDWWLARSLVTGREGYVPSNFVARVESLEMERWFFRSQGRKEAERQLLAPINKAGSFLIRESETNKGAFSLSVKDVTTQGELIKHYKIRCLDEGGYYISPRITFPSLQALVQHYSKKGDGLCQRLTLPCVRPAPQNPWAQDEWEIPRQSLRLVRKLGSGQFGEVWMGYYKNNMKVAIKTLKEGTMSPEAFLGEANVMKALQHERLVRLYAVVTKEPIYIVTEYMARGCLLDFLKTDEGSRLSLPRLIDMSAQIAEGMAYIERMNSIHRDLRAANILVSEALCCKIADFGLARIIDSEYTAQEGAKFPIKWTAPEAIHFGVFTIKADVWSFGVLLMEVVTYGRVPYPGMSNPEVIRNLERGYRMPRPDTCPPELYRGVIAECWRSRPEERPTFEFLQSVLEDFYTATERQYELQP
Sequence of Protein-tyrosine kinase 6 (Homo sapiens) (Q13882 whole entry, looked up): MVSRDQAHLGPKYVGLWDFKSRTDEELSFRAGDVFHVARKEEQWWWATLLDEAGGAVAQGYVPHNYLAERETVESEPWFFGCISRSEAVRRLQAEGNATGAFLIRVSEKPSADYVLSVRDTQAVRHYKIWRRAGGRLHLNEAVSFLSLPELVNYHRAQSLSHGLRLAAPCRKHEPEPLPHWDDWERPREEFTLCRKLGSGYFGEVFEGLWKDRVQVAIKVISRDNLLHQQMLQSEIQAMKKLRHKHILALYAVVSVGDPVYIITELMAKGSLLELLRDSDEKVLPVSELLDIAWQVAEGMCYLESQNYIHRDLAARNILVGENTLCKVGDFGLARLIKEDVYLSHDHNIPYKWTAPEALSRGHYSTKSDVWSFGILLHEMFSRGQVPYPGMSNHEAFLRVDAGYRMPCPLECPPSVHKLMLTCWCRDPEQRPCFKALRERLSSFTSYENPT

As usually defined, the inhibition is the change of the read-out against control, counted positive when it falls. On to `COc1cc(N2CCN(C(C)C)CC2)ccc1Nc1nc(Nc2cccc(F)c2C(=O)O)c2cc[nH]c2n1`, for which the inhibition in experiment [1] was found to be 37.3%; in [2], 2.92%; in experiment [3], 4.31%; in [4], 2.19%; in experiment [5] it was 4.13%; in experiment [6] it was 4.63%. Further, the inhibition in [7] was 8.17%; in [8], -0.37%; in [9] it was 0.06%; in experiment [10] it was 5.06%.

As for `CN1CCC(C(=O)Nc2n[nH]c3nc(-c4ccc(O)cc4)c(Br)cc23)CC1`, the inhibition in experiment [1] was -2.51% and -3.39%; in experiment [2], -0.49% and 1.32%; in experiment [3], 0.8% and 4.39%; in [4], 4.12% and 2.58%; in experiment [5] it was 3.63% and 4.39%; in experiment [6] it was 4.15% and 1.12%. The inhibition in experiment [7] was 9.38% and 6.4%; in experiment [8], -3.39% and 0.29%; in [9], -2.64% and 0.46%; in [10] it was -0.63%.

In the case of `CCS(=O)(=O)c1ccc(OC)c(Nc2ncc(-c3cccc(F)c3)o2)c1`, the inhibition in experiment [1] is -5.62%; in [2], 21.3%; in experiment [3], 73.8%; in experiment [4], 1.13%; in experiment [5], 33%; in experiment [6], 9.28%. Also, the inhibition in [7] was determined as 29.8%; in experiment [8], 3.65%; in experiment [9], 28.6%; in experiment [10], 7.64%.

Consider `CC1=C(C(=O)Nc2ccc3[nH]nc(C)c3c2)C(c2ccc(C(F)(F)F)cc2)CC(=O)N1` (stereo not given), for which the inhibition in experiment [1] was -6.56%; in experiment [2], 3.36%; in [3], 17%; in experiment [4], -2.44%; in experiment [5], 4.58%; in experiment [6], 3.23%. Further, the inhibition in [7] amounted to 23.5%; in experiment [8], 1.29%; in experiment [9], 2.32%; in [10] it was 1.88%.

Regarding `FC(F)(F)CNc1nccc(-c2cnn3ncccc23)n1`, the inhibition in experiment [1] was -3.11%; in experiment [2], 1.37%; in [3], 2.35%; in experiment [4] it was 4.12%; in experiment [5] it was 2.03%; in [6], -1.25%. The inhibition stood at 3.34% in experiment [7], 0.18% in experiment [8], 0.42% in [9] and 2.81% in [10].

In the case of `CNC(=O)c1ncccc1Nc1nc(Nc2cc3c(cc2OC)CCCN3C(=O)CN(C)C)nc2[nH]ccc12`, the inhibition in experiment [1] stood at 53.5%; in experiment [2], 2.8%; in [3] it was 7.25%; in experiment [4], 3.62%; in experiment [5], 4.96%; in experiment [6], 4%. Further, the inhibition in experiment [7] is 6.37%; in experiment [8], 0.46%; in experiment [9], 1.22%; in experiment [10], 2.99%.

Regarding `OCCCNc1nccc(-c2c(-c3ccc(F)cc3)nn3cc(C(F)(F)F)ccc23)n1`, the inhibition in experiment [1] worked out at 1.31%; in experiment [2], 1.06%; in [3], 2.83%; in experiment [4], 5.93%; in experiment [5] it was 3.3%; in experiment [6], 1.91%. The inhibition in experiment [7] is 5.03%; in experiment [8] it was 0.07%; in experiment [9] it was 0.45%; in experiment [10] it was 4.06%.

Turning to `CS(=O)(=O)CCNCc1ccc(-c2ccc3ncnc(Nc4ccc(OCc5ccccc5)cc4)c3c2)o1`, the inhibition in experiment [1] is -1.88%; in experiment [2] it was 3.85%; in experiment [3] it was 14.1%; in experiment [4], 3.59%; in [5] it was 8.85%; in experiment [6] it was 2.05%. In addition, the inhibition in [7] turned out to be 13.7%; in experiment [8], 0.51%; in experiment [9], 6.4%; in experiment [10], 5.85%.

As for `CCCNc1cccc(-n2ncc3c(N/N=C/c4ccncc4)ncnc32)c1`, the inhibition in [1] is 13.2%; in [2], 14.2%; in experiment [3], 62.9%; in experiment [4], 1.67%; in experiment [5] it was 13.4%; in experiment [6] it was 8.53%. Also, the inhibition in experiment [7] was found to be 51%; in [8], 1.43%; in experiment [9] it was 4.2%; in experiment [10], 2.59%.

Regarding `COc1ccc(-c2nn3ncccc3c2-c2ccnc(Nc3ccc(F)c(F)c3)n2)cc1`, the inhibition was -3.4% in [1]; 3.7% in experiment [2]; 7.65% in [3]; 6.68% in experiment [4]; 6.9% in experiment [5]; 9.68% in experiment [6]. For the same molecule, the inhibition is 46.2% in experiment [7], 0.77% in experiment [8], 0.68% in [9] and 4.89% in experiment [10].

With `CS(=O)(=O)CCNCc1ccoc1-c1ccc2ncnc(Nc3ccc(OCc4ccccc4)cc3)c2c1`, the inhibition in experiment [1] was 1.55%; in experiment [2] it was 0.99%; in experiment [3] it was 7.84%; in experiment [4] it was 1.55%; in experiment [5] it was 3.4%; in experiment [6], 1.71%. Also, the inhibition in [7] came to 8.3%; in [8], 0.01%; in [9], 0.8%; in [10], 2.96%.

`Cn1c(-c2nonc2N)nc2cnccc21`: the inhibition in experiment [1] is -1.86%; in experiment [2], 0.51%; in experiment [3] it was 0.41%; in [4], 9.58%; in [5], 4.09%; in experiment [6] it was 4.32%. In addition, the inhibition is 4.24% in [7], 0.86% in experiment [8], 0.33% in experiment [9] and 3.1% in [10].

Regarding `Nc1nonc1-c1nc2cnccc2n1C1CC1`, the inhibition is 0.16% and -1.32% in [1]; 2.66% and -2.38% in experiment [2]; 4.59% and -2.3% in [3]; 6.52% and -2.61% in [4]; 4.75% and 2.31% in experiment [5]; 5.31% and 2.92% in experiment [6]. In addition, the inhibition is 3.69% and 2.66% in experiment [7]; 1.67% and -4.68% in experiment [8]; 1.98% and -4.91% in experiment [9]; 3.81% and 3.48% in experiment [10].

In the case of `COc1ccccc1-c1cc(/C=C2\C(=O)Nc3ncc(Br)cc32)cc(Br)c1O`, the inhibition in experiment [1] was -1.51%; in experiment [2], 2.49%; in experiment [3], 10.7%; in experiment [4], 0.75%; in [5] it was 6.48%; in experiment [6], 5.88%. The inhibition was 3.92% in [7], 1.5% in experiment [8], 2.07% in [9] and 3.21% in experiment [10].

Take `CS(=O)(=O)Nc1ccc(-c2ccc3c(NC(=O)C4CC4)n[nH]c3c2)cc1`: the inhibition in [1] was 0.24%; in [2], 2.19%; in experiment [3], 9.5%; in experiment [4], -5.43%; in [5], 4.64%; in experiment [6] it was 1.77%. For the same molecule, the inhibition was 2.53% in experiment [7], 1% in experiment [8], 1.7% in experiment [9] and 3.59% in experiment [10].
